Experimental data published in PubChem BioAssay AID1159580 (chemical genetic matrix, 2015).
Where “and” joins values, the source holds several entries; their conditions need not be identical. Identical values can stand only once. In all, about 5,500 compounds went through this assay and about 2,000 (36%) were called active. Inconclusive results (about 18%) are left out. Rule as the data show it: active = normalized growth mostly below about 0.91 (no sharp cut-off); inconclusive = no clear call, values can overlap the other calls; inactive = mostly above about 0.92. The list shows a part of the results.

Assay: chemical genetic growth profiling, strain panel (AID 1159580);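 also: tested at 20 µM; growth read once vehicle control cultures reached saturation at 30 °C; 1 = growth at the plate median or of vehicle wells; lower values mean less growth of the strain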
Conditions: S. cerevisiae deletion strains, growth OD

Measured: normalized growth

O=C(O)CCCc1ccccc1
0.998 (inactive) and 0.811 (active): locus YJL095W, strain BCK1, stronger effect = lower value
inactive: locus YAL021C, strain ccr4, stronger effect = lower value 0.962 | locus YAL026C, strain drs2, stronger effect = lower value 0.989 | locus YAL030W, strain snc1, stronger effect = lower value 0.988 | locus YBL061C, strain skt5, stronger effect = lower value 0.991 | locus YBR009C, strain hhf1, stronger effect = lower value 0.988 | locus YBR021W, strain FUR4, stronger effect = lower value 0.955 | locus YBR023C, strain chs3, stronger effect = lower value 0.994 | locus YBR171W, strain sec66, stronger effect = lower value 0.975 | locus YBR229C, strain ROT2, stronger effect = lower value 0.999 | locus YBR231C, strain swc5, stronger effect = lower value 1 | locus YBR279W, strain paf1, stronger effect = lower value 0.974 | locus YCL011C, strain gbp2, stronger effect = lower value 0.98 | locus YCL016C, strain dcc1, stronger effect = lower value 0.985 | locus YCL029C, strain bik1, stronger effect = lower value 0.982 | locus YCL069W, strain vba3, stronger effect = lower value 0.981 | locus YCR088W, strain abp1, stronger effect = lower value 0.973 | locus YDL005C, strain med2, stronger effect = lower value 0.979 | locus YDL035C, strain GPR1, stronger effect = lower value 1.01 | locus YDL040C, strain nat1, stronger effect = lower value 0.989 | locus YDL074C, strain BRE1, stronger effect = lower value 1 | locus YDL101C, strain DUN1, stronger effect = lower value 1 | locus YDL185W, strain tfp1, stronger effect = lower value 0.948 | locus YDL192W, strain arf1, stronger effect = lower value 0.996 | locus YDR001C, strain nth1, stronger effect = lower value 0.977 | locus YDR069C, strain doa4, stronger effect = lower value 1 | locus YDR101C, strain arx1, stronger effect = lower value 0.941 | locus YDR137W, strain rgp1, stronger effect = lower value 1 | locus YDR150W, strain NUM1, stronger effect = lower value 0.998 | locus YDR159W, strain sac3, stronger effect = lower value 0.981 | locus YDR162C, strain NBP2, stronger effect = lower value 1 | locus YDR195W, strain ref2 1.04 | locus YDR297W, strain sur2, stronger effect = lower value 0.991 | locus YDR318W, strain mcm21, stronger effect = lower value 0.986 | locus YDR334W, strain swr1, stronger effect = lower value 0.978 | locus YDR335W, strain msn5, stronger effect = lower value 0.988 | locus YDR388W, stronger effect = lower value 0.999 | locus YDR392W, strain spt3, stronger effect = lower value 0.963 | locus YDR502C, strain sam2, stronger effect = lower value 0.981 | locus YEL003W, strain gim4, stronger effect = lower value 0.986 | locus YEL037C, strain rad23, stronger effect = lower value 0.989 | locus YEL061C, strain CIN8 (second series), stronger effect = lower value 0.983 | locus YEL061C, strain CIN8, stronger effect = lower value 0.999 | locus YER015W, strain faa2, stronger effect = lower value 1 | locus YER016W, strain bim1, stronger effect = lower value 0.989 | locus YER110C, stronger effect = lower value 1 | locus YER111C, strain swi4, stronger effect = lower value 0.992 | locus YER155C, strain BEM2 (second series), stronger effect = lower value 1.01 | locus YER155C, strain BEM2, stronger effect = lower value 0.975 | locus YER167W, strain BCK2, stronger effect = lower value 1 | locus YFR010W, strain ubp6, stronger effect = lower value 0.997 | locus YGL078C, strain dbp3, stronger effect = lower value 0.933 | locus YGL086W, strain mad1, stronger effect = lower value 0.97 | locus YGL167C, strain pmr1, stronger effect = lower value 0.995 | locus YGL173C, strain kem1, stronger effect = lower value 0.997 | locus YGL227W, strain vid30, stronger effect = lower value 0.977 | locus YGL240W, strain doc1, stronger effect = lower value 1 | locus YGL248W, strain PDE1, stronger effect = lower value 0.997 | locus YGL253W, strain hxk2, stronger effect = lower value 0.974 | locus YGR135W, strain pre9, stronger effect = lower value 1.04 | locus YGR229C, strain SMI1, stronger effect = lower value 1.01 | locus YGR252W, strain gcn5, stronger effect = lower value 0.939 | locus YHR013C, strain ard1, stronger effect = lower value 1.01 | locus YHR027C, strain rpn1, stronger effect = lower value 1.01 | locus YHR079C, strain IRE1 (second series), stronger effect = lower value 0.975 | locus YHR094C, strain hxt1, stronger effect = lower value 0.995 | locus YHR129C, strain ARP1, stronger effect = lower value 0.993 | locus YHR142W, strain chs7, stronger effect = lower value 0.988 | locus YHR200W, strain rpn10, stronger effect = lower value 0.996 | locus YIL066C, strain RNR3, stronger effect = lower value 0.999 | locus YIL073C, strain SPO22, stronger effect = lower value 1.06 | locus YIR030C, strain dcg1, stronger effect = lower value 0.988 | locus YJL092W, strain hpr5, stronger effect = lower value 0.985 | locus YJL095W, strain BCK1 (second series), stronger effect = lower value 0.989 | locus YJL115W, strain asf1, stronger effect = lower value 0.986 | locus YJL129C, strain trk1, stronger effect = lower value 0.983 | locus YJL134W, strain LCB3, stronger effect = lower value 1.01 | locus YJL154C, strain vps35, stronger effect = lower value 0.976 | locus YJL164C, strain tpk1, stronger effect = lower value 0.987 | locus YJL166W, strain qcr8, stronger effect = lower value 0.992 | locus YJL168C, strain set2, stronger effect = lower value 0.998 | locus YJL187C, strain SWE1 (second series), stronger effect = lower value 0.99 | locus YJL187C, strain SWE1, stronger effect = lower value 0.99 | locus YJR043C, strain POL32, stronger effect = lower value 0.98 | locus YJR075W, strain HOC1, stronger effect = lower value 1.01 | locus YKL009W, strain mrt4, stronger effect = lower value 1 | locus YKL160W, strain elf1, stronger effect = lower value 0.969 | locus YKR001C, strain vps1, stronger effect = lower value 0.951 | locus YKR026C, strain gcn3, stronger effect = lower value 0.98 | locus YKR091W, strain srl3, stronger effect = lower value 0.98 | locus YLL001W, strain dnm1, stronger effect = lower value 0.995 | locus YLL026W, stronger effect = lower value 0.985 | locus YLL041C, strain sdh2, stronger effect = lower value 0.989 | locus YLR027C, strain aat2, stronger effect = lower value 0.984 | locus YLR039C, strain RIC1, stronger effect = lower value 1.01 | locus YLR058C, strain SHM2, stronger effect = lower value 1 | locus YLR102C, strain apc9, stronger effect = lower value 0.994 | locus YLR221C, strain rsa3, stronger effect = lower value 0.955 | locus YLR258W, strain gsy2, stronger effect = lower value 0.98 | locus YLR262C, strain YPT6 (second series), stronger effect = lower value 0.968 | locus YLR262C, strain YPT6, stronger effect = lower value 1.01 | locus YLR268W, strain sec22, stronger effect = lower value 0.985 | locus YLR320W, strain mms22, stronger effect = lower value 0.992 | locus YLR330W, strain CHS5, stronger effect = lower value 0.998 | locus YLR342W, strain FKS1 (second series), stronger effect = lower value 1.05 | locus YLR342W, strain FKS1, stronger effect = lower value 1.01 | locus YLR357W, strain rsc2, stronger effect = lower value 1 | locus YLR370C, strain arc18, stronger effect = lower value 0.977 | locus YLR371W, strain rom2, stronger effect = lower value 0.99 | locus YLR384C, strain iki3, stronger effect = lower value 0.989 | locus YLR418C, strain cdc73, stronger effect = lower value 1.02 | locus YML016C, strain PPZ1, stronger effect = lower value 1.01 | locus YML032C, strain rad52, stronger effect = lower value 0.982 | locus YML120C, strain ndi1, stronger effect = lower value 1 | locus YML124C, strain tub3, stronger effect = lower value 0.986 | locus YMR058W, strain fet3, stronger effect = lower value 0.989 | locus YMR078C, strain ctf18, stronger effect = lower value 0.992 | locus YMR125W, strain sto1, stronger effect = lower value 0.999 | locus YMR129W, stronger effect = lower value 0.978 | locus YMR205C, strain PFK2, stronger effect = lower value 0.972 | locus YMR223W, strain ubp8, stronger effect = lower value 1.02 | locus YMR231W, strain pep5, stronger effect = lower value 0.985 | locus YMR307W, strain GAS1, stronger effect = lower value 1.1 | locus YNL067W, strain RPL9B, stronger effect = lower value 0.981 | locus YNL071W, strain lat1, stronger effect = lower value 0.992 | locus YNL209W, strain ssb2, stronger effect = lower value 1.01 | locus YNL233W, strain BNI4, stronger effect = lower value 1 | locus YNL248C, strain rpa49, stronger effect = lower value 0.907 | locus YNL250W, strain rad50, stronger effect = lower value 0.925 | locus YNL271C, strain bni1, stronger effect = lower value 0.943 | locus YNL298W, strain CLA4, stronger effect = lower value 0.955 | locus YNL307C, strain MCK1, stronger effect = lower value 0.992 | locus YNL322C, strain KRE1 (second series), stronger effect = lower value 0.954 | locus YNR049C, strain mso1, stronger effect = lower value 0.975 | locus YNR052C, strain pop2, stronger effect = lower value 0.986 | locus YOL012C, strain htz1 1.62 | locus YOL147C, strain pex11, stronger effect = lower value 0.987 | locus YOR001W, strain rrp6, stronger effect = lower value 0.962 | locus YOR061W, strain CKA2, stronger effect = lower value 1 | locus YOR069W, strain VPS5, stronger effect = lower value 1 | locus YOR070C, strain gyp1, stronger effect = lower value 0.988 | locus YOR080W, strain dia2, stronger effect = lower value 0.994 | locus YOR083W, strain WHI5, stronger effect = lower value 0.975 | locus YOR106W, strain vam3, stronger effect = lower value 0.988 | locus YOR136W, strain idh2, stronger effect = lower value 0.976 | locus YOR144C, strain elg1, stronger effect = lower value 0.996 | locus YOR184W, strain ser1, stronger effect = lower value 0.988 | locus YOR265W, strain rbl2, stronger effect = lower value 0.989 | locus YOR270C, strain vph1, stronger effect = lower value 0.991 | locus YOR290C, strain snf2, stronger effect = lower value 0.962 | locus YOR316C, strain cot1, stronger effect = lower value 0.998 | locus YPL051W, strain arl3, stronger effect = lower value 0.988 | locus YPL055C, strain LGE1, stronger effect = lower value 0.963 | locus YPL078C, strain atp4, stronger effect = lower value 0.985 | locus YPL106C, strain sse1, stronger effect = lower value 0.969 | locus YPL240C, strain hsp82, stronger effect = lower value 0.988 | locus YPL241C, strain CIN2, stronger effect = lower value 1.01 | locus YPR119W, strain clb2, stronger effect = lower value 0.995 | locus YPR163C, strain tif3, stronger effect = lower value 0.983 | locus YPR167C, strain met16, stronger effect = lower value 0.99 | strain wtn01, stronger effect = lower value 0.995
1 (inactive) and 0.818 (active): locus YHR030C, strain SLT2, stronger effect = lower value
active: locus YHR079C, strain IRE1, stronger effect = lower value 0.801 | locus YIL125W, strain kgd1, stronger effect = lower value 0.892 | locus YJR066W, strain TOR1, stronger effect = lower value 0.795 | locus YKL068W, stronger effect = lower value 0.917 | locus YKL085W, strain MDH1 (second series), stronger effect = lower value 0.93 | locus YKL085W, strain MDH1, stronger effect = lower value 0.93 | locus YLR113W, strain HOG1, stronger effect = lower value 0.687 | locus YNL183C, strain NPR1, stronger effect = lower value 0.772 | locus YOR231W, strain MKK1, stronger effect = lower value 0.778 | locus YPL256C, strain CLN2, stronger effect = lower value 0.72 | locus YPR141C, strain kar3, stronger effect = lower value 0.896
